# PolyA inh: inhibitors of polyadenylation in S. cerevisiae | S. cerevisiae SKY197-pL101 polyadenylation reporter, beta-gal luminescence; efflux-impaired pdr1/pdr3 knockout yeast; score 100 = 6 SD above DMSO | activity score, % at 12 µM | 300,000 tested, 0.02% active | AID 1875;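 active = lowest replicate activity score at least 50, where 100 means six control SD above control mean; inconclusive = lowest score under 50 but half or more replicates reach 50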;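 also: yeast exposed to compound for 9 h at 30 °C; higher score means more reporter readthrough which indicates perturbed polyadenylation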
# EBNA-1 inh: blocks EBNA-1 binding to DNA; EBNA-1 DNA binding, fluorescence polarization; inhibition, % at 14.8 µM; 300,000 tested, 0.34% active; AID 1950; in the data active = inhibition above about 28%
# NALP3 yeast inh: inhibitors of NALP3 inflammasome in yeast; Yeast reconstituted NLRP3/ASC/caspase-1, beta-gal luminescence, 24 h; inhibition, % at 10 µM; 330,000 tested, 0.39% active;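 active = inhibition of 50% or more; inactive = inhibition below 50%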;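 also: plate controls were induced DMSO wells for no effect and uninduced yeast grown without galactose for full effect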
# dFosB act: activators of mouse delta FosB homodimer. P13346. purified delta FosB, TAMRA-CDK5 oligo fluorescence polarization; percent of positive-control signal above neutral wells. activation, % at 25 µM. 340,000 tested, 0.99% active. AID 493131;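 active = mean activation above about 17%, with every replicate also reaching it, limit read from the data, passing the limit was not always enough; inconclusive = only one of the two conditions met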
# Target sequence (P13346 whole entry, looked up): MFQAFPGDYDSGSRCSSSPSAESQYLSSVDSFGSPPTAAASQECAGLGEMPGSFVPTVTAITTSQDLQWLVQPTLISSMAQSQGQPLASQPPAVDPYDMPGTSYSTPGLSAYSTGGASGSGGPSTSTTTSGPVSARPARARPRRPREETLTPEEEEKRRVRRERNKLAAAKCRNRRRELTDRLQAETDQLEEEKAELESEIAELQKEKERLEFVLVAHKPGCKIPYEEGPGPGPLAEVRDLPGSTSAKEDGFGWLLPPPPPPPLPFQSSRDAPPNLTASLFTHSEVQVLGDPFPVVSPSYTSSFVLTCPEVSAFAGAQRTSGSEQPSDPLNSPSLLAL
# ZTA DNA inh: counter-screen for EBNA-1 inhibitors: inhibitors of Epstein-Barr virus ZTA; ZTA-DNA binding, fluorescence polarization; inhibition, % at 11 µM; 320,000 tested, 0.15% active; AID 2234; in the data active = inhibition above about 33%
# Target sequence (P03206 whole entry, looked up): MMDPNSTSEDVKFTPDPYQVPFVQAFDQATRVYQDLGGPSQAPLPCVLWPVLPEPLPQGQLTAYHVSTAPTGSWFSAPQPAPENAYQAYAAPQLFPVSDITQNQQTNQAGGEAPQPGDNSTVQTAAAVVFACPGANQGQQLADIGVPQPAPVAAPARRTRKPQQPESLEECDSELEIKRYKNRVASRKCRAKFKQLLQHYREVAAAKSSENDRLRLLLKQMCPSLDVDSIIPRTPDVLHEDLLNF
# NALP1 inh: NALP1 inhibition; S. cerevisiae NALP1/ASC/caspase-1 growth, X-gal OD620, 72 h; inhibition, % at 10 µM; 280,000 tested, 0.61% active; in the data active = inhibition mostly above about 24%, no sharp cut-off; inactive = mostly below about 32%
# EBNA-1 confirm: EBNA-1 (EBV) inhibition, confirmation; shares compounds with EBNA-1 inh; Recombinant EBNA-1 DBD, Cy5-DNA fluorescence polarization; inhibition, % at 14.8 µM; 830 tested, 35% active; AID 2292;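 active = mean inhibition across replicates above a set limit taken from the earlier primary screen, cut at about 28% in these data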;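 also: plate controls were EBNA-1 protein with DMSO for no effect and wells lacking EBNA-1 for full effect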
# ZTA counter trip: counter-screen for EBNA-1 inhibitors: Epstein-Barr virus ZTA inhibitors, triplicate. inhibition, % at 11.1 µM. 830 tested, under 10 active. AID 2328. Zta-ZRE DNA binding, Cy5 fluorescence polarization. shares compounds with EBNA-1 inh;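 active = mean inhibition over triplicates above a set limit taken from the primary EBNA-1 screen, cut at about 37% in these data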;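 also: purified full length Zta protein with Cy5 labeled ZRE DNA probe; 0% = Zta with DMSO and 100% = wells lacking Zta protein; inhibitors lower polarization by freeing the labeled DNA probe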
# * marks the source's active call; other numbers are inactive results; ? = inconclusive; nt = not tested or not shown; ! = not active in a repeat. A selection: hits, their analogues and other compounds. The true share with any hit is near 2.2%.
SMILES,PolyA inh,EBNA-1 inh,NALP3 yeast inh,dFosB act,ZTA DNA inh,NALP1 inh,EBNA-1 confirm,ZTA counter trip
CN(C)CC/C=C1\c2ccccc2Sc2ccc(Cl)cc21,12.4,-1.9,28.7,4.7,1.8,31.5,nt,nt
O=C1NC(=O)C(Cc2ccc(O)cc2)N1 (centres undefined),nt,nt,nt,-2.1,nt,nt,nt,nt
COc1ccc(OC)c(NC(=O)C2CCCN(S(=O)(=O)c3ccc(-n4cnnn4)cc3)C2)c1 (centres undefined),?,48.8*,8.5,-4.8,-11.1,7.9,41.0*,9.5
Cc1ccccc1NC(=O)c1cnn(-c2ccccc2)c1C,2.4,-15.4,44.0,-3.7,11.2,28.5,nt,nt
C[C@H](CO)N1C[C@H](C)[C@@H](CN(C)C(=O)NC2CCCCC2)Oc2c(NS(=O)(=O)c3cn(C)cn3)cccc2C1=O,nt,nt,4.1,3.6,nt,nt,nt,nt
Cc1cccc(C)c1OCC(=O)Nc1ncn[nH]1,-2.7,-12.9,-12.8,-8.3,-17.9,16.2,nt,nt
COC(c1ccccc1)c1nnc(CCC(=O)NCCCc2ccccc2)o1 (centres undefined),8.0,-10.8,5.1,1.8,4.0,12.8,nt,nt
COCCCNC(=O)c1c(N)n(-c2ccc(S(N)(=O)=O)cc2)c2nc3ccccc3nc12,24.5,113.5*,-3.8,-1.7,24.6,-4.9,64.8*,-12.8
Cc1cc2oc(C(=O)Nc3ccc(S(=O)(=O)Nc4ncccn4)cc3)c(C)c2cc1Cl,nt,nt,-4.8,0.1,nt,12.5,nt,nt
N=C1/C(=C\c2ccc(-c3cccc(C(=O)O)c3)o2)C(=O)N=C2SC=C(c3ccccc3)N12,6.6,32.0*,14.5,-23.4,-7.9,20.6,36.0*,19.3
COc1ccc(CCNC(=O)c2sc(=S)n(C)c2N)cc1,-2.7,27.9*,10.1,-6.3,-9.5,23.5,2.6,-4.7
O=C(CSc1nc2ccccc2c(=O)n1-c1ccccc1)N1CCc2ccccc21,0.3,41.3*,-6.2,12.6,12.8,20.7,38.3*,0.4
CC1CC(C)CN(S(=O)(=O)c2ccc(C(=O)NCc3ccc4c(c3)OCO4)cc2)C1 (centres undefined),-2.2,53.3*,18.9,5.6,-2.5,45.6,-18.3,-16.8
COc1cc(C)ccc1OCc1cc(C(=O)N2CCC(c3ccc(F)cc3)C2)no1 (centres undefined),11.3,31.0*,29.9,-17.0,-0.8,8.7,2.3,14.7
COc1ccccc1CNC(=O)C1CCN(C(=O)N(C)C)CC1,-9.4,78.1*,-12.4,-0.6,31.1,16.4,3.4,2.6
Cc1nnc(NC(=O)CC(NC(=O)C(F)(F)F)c2ccccc2)s1 (centres undefined),6.9,3.9,4.0,-0.1,-8.6,29.0,nt,nt
CCCNC(=O)c1cc(S(=O)(=O)N2CCc3ccccc32)cn1C,7.3,-0.6,8.8,1.8,-2.8,18.0,nt,nt
COc1ccccc1NC(=O)Cn1c2ccccc2c2nc3n(c(=O)c21)CCS3,7.3,43.8*,1.0,0.2,-14.6,16.0,0.4,-8.3
O=C(NCc1ccc2c(c1)OCO2)C1CCC(CNS(=O)(=O)c2ccc(Cl)cc2)CC1 (centres undefined),4.5,29.9*,2.8,1.6,-1.9,4.9,63.3*,7.5
CC1=CC(=C(C#N)C#N)C=C(C)N1CCN1CCN(C(=O)Nc2ccc(Cl)c(Cl)c2)CC1,2.1,75.8*,-15.2,50.3*,12.5,36.9,65.2*,4.0
COc1ccc(-c2cn3c(C)c(C(=O)NCc4ccc5c(c4)OCO5)sc3n2)cc1,1.9,80.5*,0.8,6.3,-13.0,nt,125.5*,12.6
O=C(CCCCCNc1nc(=S)[nH]c2ccccc12)NCCc1ccc(Cl)cc1,16.7,66.1*,2.5,8.4,3.1,3.2,67.9*,2.4
CN1CCN(C2=NC(=O)/C(=C/c3cn[nH]c3-c3ccccc3)S2)CC1,4.6,8.4,4.7,-18.2,-0.8,7.5,nt,nt
C=CCOc1ccc(-c2nc3c(c(=O)[nH]c(=O)n3Cc3ccccc3)n2CCCOC)cc1,5.8,29.1*,18.0,-9.4,16.3,14.3,-2.0,-2.7
O=[N+]([O-])c1cccc(-c2ccc3nnc(SCc4cccnc4)n3n2)c1,nt,nt,nt,-2.2,nt,nt,nt,nt
SMILES,PolyA inh,EBNA-1 inh,NALP3 yeast inh,dFosB act,ZTA DNA inh,NALP1 inh,EBNA-1 confirm,ZTA counter trip
COc1ccc2nc(NC(=O)CSc3nnc(C)s3)sc2c1,8.5,28.7*,-19.6,-3.2,-7.7,-4.5,6.8,-1.2
C=CCOC(=O)C1=C(C)NC(C)=C(C(=O)OCC=C)C1c1cn(-c2ccccc2)nc1-c1ccco1,-8.1,53.3*,6.9,-0.5,5.0,36.1,21.9,8.7
CC1CCCC(NC(=O)CSc2n[nH]c(=O)n2Cc2ccccc2)C1C (centres undefined),nt,nt,9.3,nt,nt,nt,nt,nt
Cc1cc(CN2CCCCC2C(=O)Nc2ccc(Oc3cccnc3)cc2)oc1C (centres undefined),-12.6,1.6,4.5,-12.3,-7.1,13.4,nt,nt
COc1ccccc1/C=C/C(=O)OCC(=O)c1c(N)n(C)c(=O)n(C)c1=O,16.2,48.2*,0.4,-6.6,-4.2,19.7,26.4,7.8
COc1cccc(/C=N/NC(=O)c2ccc(CN3c4cccc5cccc(c45)S3(=O)=O)cc2)c1,-12.2,29.6*,6.9,6.3,-3.0,27.4,17.4,2.4
Cc1cc(C(=O)OCC(=O)c2c(N)n(C)c(=O)n(C)c2=O)c(C)n1-c1ccccc1,1.1,40.9*,4.0,2.9,-2.9,5.4,81.8*,8.2
Cc1ccc2[nH]c(=O)c(CN(Cc3cccs3)C(=S)NCC3CCCO3)cc2c1 (centres undefined),-11.3,44.2*,-14.1,-0.1,8.6,17.5,17.4,-4.8
CCC(C(=O)Nc1ccc2c(c1)OCCO2)n1c(=O)[nH]c2ccccc2c1=O (centres undefined),9.3,-8.7,7.3,-12.7,-8.9,-0.6,nt,nt
CCCCOc1ccc(C(=O)Nn2c(-c3cccs3)nc3ccccc3c2=O)cc1,-5.2,95.3*,10.7,7.9,3.4,26.1,40.9*,0.3
Cc1cc(NC(=O)CSc2nc(-c3ccc(F)cc3)cs2)no1,-5.3,43.7*,5.4,4.9,-3.1,6.5,13.4,3.8
Cc1cccc(NC(=O)CN2C(=O)S/C(=C\c3cc(C)n(C)c3C)C2=O)c1,2.9,29.5*,2.5,-1.8,14.7,7.3,10.1,-7.2
CCCCN1CC(COCc2ccccc2)Oc2cccc(OCCN3C(=O)[C@@H]4[C@H](C3=O)C3C=C[C@H]4C3)c2S1(=O)=O (some centres undefined),nt,nt,nt,-11.0,nt,nt,nt,nt
Cc1nnc(Cn2cnc3c2c(=O)n(C)c(=O)n3C)o1,26.2,5.3,7.0,0.3,-7.5,16.3,nt,nt
CC(=O)C(/C=N/c1cc(-c2ccc(C)cc2)nn1-c1ccccc1)=C(\C)O,1.6,30.1*,27.2,-3.4,-1.3,-36.3,50.0*,4.2
COc1ccc(O)c(-c2cc(C(F)(F)C(F)F)nc(-c3ccccc3)n2)c1,-3.8,30.7*,6.5,4.5,-3.8,-10.5,7.8,4.4

# High-throughput results (PubChem BioAssay)
